According to PubChem BioAssay (NCI):
The panel holds about 83,000 compounds, 20% with a hit somewhere; the sample as a whole holds those more often.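 Plates (96-well) were seeded with cells, treated with compound at one concentration, and incubated for 48 hours before percent growth was determined.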 Unmarked numbers belong to inactive results. Active and inactive are the calls of the source. Rule for the calls: active = growth percent below 10; inactive = the rest.

Legend:
Assay in all cases: NCI-60 one-dose screen, 48 h (100 = growth as untreated, 0 = no growth, -100 = all killed)
Details in all cases: 10 µM unless noted
NCI-H23 lung = tested on: NCI-H23 lung
NCI-H226 lung = tested on: NCI-H226 lung
NCI-H322M lung = tested on: NCI-H322M lung
HOP-62 NSCLC = tested on: HOP-62 NSCLC
NCI-H460 lung = tested on: NCI-H460 lung
HOP-92 NSCLC = tested on: HOP-92 NSCLC
NCI-H522 lung = tested on: NCI-H522 lung
A549/ATCC NSCLC = tested on: A549/ATCC NSCLC
786-0 renal = tested on: 786-0 renal
COLO 205 colon = tested on: COLO 205 colon
DU-145 prostate = tested on: DU-145 prostate
K-562 leukemia = tested on: K-562 leukemia
MALME-3M melanoma = tested on: MALME-3M melanoma
MDA-MB-231 breast = tested on: MDA-MB-231 breast
RXF 393 renal = tested on: RXF 393 renal
SF-268 CNS = tested on: SF-268 CNS
SF-295 CNS = tested on: SF-295 CNS
SF-539 CNS = tested on: SF-539 CNS
UACC-257 melanoma = tested on: UACC-257 melanoma
M14 melanoma = tested on: M14 melanoma

Structure (SMILES) | growth (NCI-H23 lung) | growth (NCI-H226 lung) | growth (NCI-H322M lung) | growth (HOP-62 NSCLC) | growth (NCI-H460 lung) | growth (HOP-92 NSCLC) | growth (NCI-H522 lung) | growth (A549/ATCC NSCLC) | growth (786-0 renal) | growth (COLO 205 colon) | growth (DU-145 prostate) | growth (K-562 leukemia) | growth (MALME-3M melanoma) | growth (MDA-MB-231 breast) | growth (RXF 393 renal) | growth (SF-268 CNS) | growth (SF-295 CNS) | growth (SF-539 CNS) | growth (UACC-257 melanoma) | growth (M14 melanoma)
COc1cc(C2C3=C(COC3=O)Nc3cc4c(cc32)CCC4)cc2c1OCO2 (stereo not drawn) | 19.6% | 31.9% | 50.7% | 35.5% | 7.05% (active) | 41.1% | -3.96% (active) | 18.7% | 18.1% | -63.1% (active) | -0.3% (active) | 14.1% | 60% | 20.8% | 30.4% | 27.9% | 6.57% (active) | 10.2% | 73.1% | 12%
CN(C[C@H]1Cc2c(cccc2N2CCN(Cc3ccccn3)CC2)CN1)[C@H]1CCCc2cccnc21 | 62.4% | 56.9% | 65.3% | 39.1% | 28.1% | 73.2% | 95.5% | 40.3% | 68.5% | 69.6% | 66.6% | 9.95% (active) | 88.3% | 70.2% | 77.9% | 63.8% | 43.4% | 83% | 93.1% | 62.3%
CNC(=S)NNC(=O)C1CC1 | 97.9% | 109% | 121% | 106% | 115% | 96% | 108% | 99.2% | 97.2% | 113% | 118% | 92.9% | 111% | 114% | 117% | 109% | 115% | 104% | 102% | 99.9%
CC12CCC3C4(C)COC(c5ccccc5Cl)OC4CCC3(C)C1CC(C1=CCOC1=O)O2 (stereo not drawn) | 52.7% | 59.5% | 90.2% | 78.3% | 44.1% | 85.7% | 59.4% | 64.1% | -89.9% (active) | 45% | 83.9% | 23.9% | 90.6% | 71.7% | 80.4% | 70.1% | 64.3% | 84.7% | 49.3% | 65.9%
COc1ccc(-c2nc(-c3nc4cc(C)c(C)cc4[nH]3)cc3c2[nH]c2ccccc23)cc1 | 60.1% | 95.8% | 84% | 58.4% | 42.2% | 52.3% | 72.5% | 43.2% | 6.87% (active) | 41.9% | 84.7% | 11.4% | 73.1% | -49.5% (active) | -63.8% (active) | 80.5% | 25.4% | 5.88% (active) | 89.1% | 70.2%
CCCC(=O)Oc1ccc(/C(=C(\C)c2ccccc2)c2ccc(OCCN(CC)CC)cc2)cc1 | 87.6% | 99.3% | 83.3% | 92.9% | 69.8% | 57.7% | 72.1% | 67.2% | 71% | 51% | 102% | 16% | 70.3% | 92.6% | 61.1% | 77.2% | 91.4% | 60.4% | 67.6% | 40.7%
COc1ccc(Nc2nn3c(-c4ccccc4)cc(-c4ccccc4)nc3c2C(N)=O)c(OC)c1 | 33.5% | 46.4% | 61.4% | 47.3% | 20.3% | 70.9% | 34.8% | 24% | 67.6% | 53.2% | 38.2% | 58.1% | 44.7% | 29.3% | 84.7% | 53.4% | 37.5% | 13.4% | 62.4% | 51.3%
CN1CCN(Cc2ccc(NC(=O)c3nc4ccc5[nH]ncc5c4c4c3CCC4)cc2C(F)(F)F)CC1 | 19.2% | 73.9% | -50.9% (active) | -78.7% (active) | -84.2% (active) | 65.5% | -71.1% (active) | -71.6% (active) | -96.5% (active) | -43% (active) | -90.1% (active) | -46.6% (active) | -55% (active) | -84.3% (active) | 67.9% | 98.2% | 99.8% | -96% (active) | -64.5% (active) | -84.5% (active)
CCc1ccc(-c2ccc(=O)n(-c3ccc(S(N)(=O)=O)cc3)n2)cc1 | 59.9% | 94.1% | 115% | 56.9% | 12.6% | 65.7% | -33.6% (active) | 18% | 50% | 26% | 59.6% | 11% | 35.6% | 66.8% | -31.8% (active) | 42.1% | 18.4% | 43.6% | 22.3% | 17.7%
COc1ccc(-c2nc3sc(-c4cc(OC)c(OC)c(OC)c4)nn3c2/C=C2/C(=O)Nc3ccc(F)cc32)cc1 | 2.52% (active) | 110% | -59.4% (active) | 4.69% (active) | -26.6% (active) | -58.8% (active) | 8.56% (active) | -63.6% (active) | -50.3% (active) | -43.8% (active) | -61.9% (active) | 19.9% | -48.3% (active) | -31% (active) | -32% (active) | -7.6% (active) | -17.2% (active) | 97.7% | -25% (active) | -53.4% (active)
COC(=O)C1CCCN1C(=O)[C@@H]1CCCN1C(=O)[C@H](Cc1c[nH]c2ccccc12)NC(=S)Nc1cc(C(F)(F)F)cc(C(F)(F)F)c1 (stereo partly drawn) | 69% | 75.7% | 74.7% | 80.2% | 22.3% | 17% | 46% | 37.1% | 37.6% | 66.5% | 52.5% | 38.3% | 81.7% | 14.4% | 43.7% | 51.5% | 25.1% | 55.4% | 62.4% | 60.9%
COc1ccc(C(=O)n2nc(/C=C/c3ccc(O)c(OC)c3)cc2/C=C/c2ccc(O)c(OC)c2)cc1 | 7.96% (active) | 13% | 11.7% | 5.2% (active) | 4.37% (active) | -10.7% (active) | -6.8% (active) | 3.98% (active) | 2.92% (active) | -66.2% (active) | 16.6% | -6.97% (active) | 3.93% (active) | 12.5% | -54.8% (active) | 6.45% (active) | 6.61% (active) | -24.4% (active) | 0.119% (active) | -15.1% (active)
COc1ccc(CCNC2=CC(=O)CCC2)cc1OC | 92.5% | 95% | 110% | 104% | 111% | 92.8% | 102% | 105% | 107% | 103% | 124% | 95.3% | 92.2% | 104% | 119% | 104% | 104% | 106% | 117% | 104%
Cc1cc(C2=NNC(=O)Cc3cc4c(cc32)OCCO4)cc(C)c1N | 44.2% | 75.1% | 44.9% | 37.4% | 17.6% | 69% | -20.1% (active) | 50.7% | 32.5% | 9.99% (active) | 19.3% | 25.5% | 32.3% | 67.5% | 37.7% | 44.6% | 17.1% | 19.4% | 60.1% | 13.4%
COc1ccc(/C=C/c2c(C(C)=O)c(C)nc3ccccc23)cc1 | 60.9% | 92.6% | 99.3% | 79.2% | 100% | 79.3% | 61.2% | 80.6% | 94.9% | 106% | 97.7% | 52.4% | 101% | 82.8% | 86.6% | 97.5% | 85.3% |  | 64.7% | 99.2%
COc1ccc(OC)c(C2OC(c3ccc4ccccc4c3O)=NN2C(C)=O)c1 (stereo not drawn) | 80% | 87.1% | 77.5% | 65.4% | 43% | 54.4% | 35.6% | 56.5% | 81.9% | 77.1% | 77.8% | 31.3% | 43.8% | 91.1% | 53.1% | 80.3% |  | 65.5% | 57.6% | 54.6%
